Experimental data as given in PubChem BioAssay (NCATS).
Inconclusive results are not listed. Activity calls are given as the source filed them. Calls follow the shape of the dose curve; as a rule, active = well fitted cell-killing curve with a large enough effect; inconclusive = small, poorly fitted or top-dose-only effect, or effect the other way; inactive = no such curve, though single readings can be large or run the other way.

What was measured:
[1] = Quantitative High-Throughput drug screen in 47 multiple myeloma cell lines against the NCATS MIPE library collection: MM1R_ATCC cell viability assay (AID 1918981); also: nearly all actives have a fitted effect of over 35% in size
Method in brief: (§1)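 qHTS format: cells plated (500/well), pin-dosed with MIPE 4.0 compounds, kept 48 h at 37 °C. Readout was CellTiter-Glo luminescence, median RLU.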

[2] = Quantitative High-Throughput drug screen in 47 multiple myeloma cell lines against the NCATS MIPE library collection: KMS28PE_JCRB cell viability assay (AID 1918983); also: nearly all actives have a fitted effect of over 35% in size
Method in brief: as §1

[3] = Quantitative High-Throughput drug screen in 47 multiple myeloma cell lines against the NCATS MIPE library collection: KMS34_JCRB cell viability assay (AID 1918985); also: nearly all actives have a fitted effect of over 40% in size
Method in brief: as §1

[4] = Quantitative High-Throughput drug screen in 47 multiple myeloma cell lines against the NCATS MIPE library collection: OCIMY5_PLB cell viability assay (AID 1918988); also: nearly all actives have a fitted effect of over 65% in size
Method in brief: as §1

[5] = Quantitative High-Throughput drug screen in 47 multiple myeloma cell lines against the NCATS MIPE library collection: OPM1_PLB cell viability assay (AID 1918989); also: nearly all actives have a fitted effect of over 40% in size
Method in brief: as §1

[6] = Quantitative High-Throughput drug screen in 47 multiple myeloma cell lines against the NCATS MIPE library collection: SKMM1_PLB cell viability assay (AID 1919863); conditions: SKMM1 myeloma viability, CellTiter-Glo ATP, 48 h; viability: hits give low values; also: nearly all actives have a fitted effect of over 35% in size
Method in brief: as §1

[7] = Quantitative High-Throughput drug screen in 47 multiple myeloma cell lines against the NCATS MIPE library collection: U266_ATCC cell viability assay (AID 1919864); also: nearly all actives have a fitted effect of over 35% in size
Method in brief: as §1

[8] = Quantitative High-Throughput drug screen in 47 multiple myeloma cell lines against the NCATS MIPE library collection: XG6_PLB cell viability assay (AID 1919865); also: nearly all actives have a fitted effect of over 40% in size
Method in brief: as §1

[9] = Quantitative High-Throughput drug screen in 47 multiple myeloma cell lines against the NCATS MIPE library collection: XG1_PLB cell viability assay (AID 1919866); also: nearly all actives have a fitted effect of over 35% in size
Method in brief: as §1

[10] = Quantitative High-Throughput drug screen in 47 multiple myeloma cell lines against the NCATS MIPE library collection: UTMC2_PLB cell viability assay (AID 1919868); conditions: CellTiter-Glo ATP luminescence, 48 h; viability (% of DMSO control): at 45.8 µM (top of the series); also: nearly all actives have a fitted effect of over 55% in size
Method in brief: as §1

[11] = Quantitative High-Throughput drug screen in 47 multiple myeloma cell lines against the NCATS MIPE library collection: PCM6_Riken cell viability assay (AID 1919870); also: nearly all actives have a fitted effect of over 30% in size
Method in brief: as §1

[12] = Quantitative High-Throughput drug screen in 47 multiple myeloma cell lines against the NCATS MIPE library collection: KMS11_JCRBsus cell viability assay (AID 1919873); also: nearly all actives have a fitted effect of over 50% in size
Method in brief: as §1

[13] = Quantitative High-Throughput drug screen in 47 multiple myeloma cell lines against the NCATS MIPE library collection: KMS28BM_JCRB cell viability assay (AID 1919874); also: nearly all actives have a fitted effect of over 35% in size
Method in brief: as §1

[14] = Quantitative High-Throughput drug screen in 47 multiple myeloma cell lines against the NCATS MIPE library collection: L363_DSMZ cell viability assay (AID 1918984); also: nearly all actives have a fitted effect of over 40% in size
Method in brief: as §1

[15] = Quantitative High-Throughput drug screen in 47 multiple myeloma cell lines against the NCATS MIPE library collection: VP6_DJ cell viability assay (AID 1919867); also: nearly all actives have a fitted effect of over 40% in size
Method in brief: as §1

[16] = Quantitative High-Throughput drug screen in 47 multiple myeloma cell lines against the NCATS MIPE library collection: RPMI8226_ATCC cell viability assay (AID 1919871); also: nearly all actives have a fitted effect of over 30% in size
Method in brief: as §1

[17] = Quantitative High-Throughput drug screen in 47 multiple myeloma cell lines against the NCATS MIPE library collection: OPM2_DSMZ cell viability assay (AID 1919872); also: nearly all actives have a fitted effect of over 30% in size
Method in brief: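 CellTiter-Glo ATP luminescence gave viability after 48 h compound treatment at 37C of 500 multiple myeloma cells per well. Normalisation used DMSO-only wells as 100% and media-only wells as 0% viability; primary qHTS of approved and investigational drugs.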

[18] = Quantitative High-Throughput drug screen in 47 multiple myeloma cell lines against the NCATS MIPE library collection: OCIMY7_PLB cell viability assay (AID 1918987); conditions: OCI-MY7 myeloma viability, CellTiter-Glo ATP, 48 h; viability (% of DMSO): at 45.8 µM (top of the series); also: nearly all actives have a fitted effect of over 65% in size
Method in brief: as §1

[19] = Quantitative High-Throughput drug screen in 47 multiple myeloma cell lines against the NCATS MIPE library collection: PE2_PLB cell viability assay (AID 1919869); also: nearly all actives have a fitted effect of over 35% in size
Method in brief: as §1
Potency is read from the fitted curve at half-maximal effect.

N#Cc1ccc(COC[C@H]2O[C@@H](n3c(NCc4ccc(Cl)c(Cl)c4)nc4c(N)ncnc43)[C@@H](O)[C@@H]2O)cc1
active: Potency [1] 3720 nM | Potency [2] 5900 nM | Potency [3] 16600 nM | Potency [4] 3720 nM | Potency [5] 5260 nM | Potency [6] 2960 nM | Potency [7] 20900 nM | Potency [8] 16600 nM | Potency [9] 2640 nM | Potency [10] 1320 nM | Potency [11] 5260 nM | Potency [12] 5260 nM | Potency [13] 5900 nM

CC(C)NC[C@@H](C(=O)N1CCN(c2ncnc3c2[C@H](C)C[C@H]3O)CC1)c1ccc(Cl)cc1
active: Potency [1] 105 nM | Potency [2] 1480 nM | Potency [14] 37.2 nM | Potency [3] 14800 nM | Potency [4] 1660 nM | Potency [5] 372 nM | Potency [6] 10500 nM | Potency [7] 18700 nM | Potency [8] 1660 nM | Potency [9] 1870 nM | Potency [15] 833 nM | Potency [10] 105 nM | Potency [11] 1320 nM | Potency [16] 11800 nM | Potency [17] 18700 nM | Potency [12] 4690 nM | Potency [13] 2960 nM

O=C(O)C[C@H](O)C[C@H](O)C=Cc1c(C2CC2)nc2ccccc2c1-c1ccc(F)cc1
active: Potency [1] 5900 nM | Potency [2] 14800 nM | Potency [14] 5260 nM | Potency [18] 2350 nM | Potency [4] 20900 nM | Potency [5] 2640 nM | Potency [6] 11800 nM | Potency [8] 18700 nM | Potency [9] 3320 nM | Potency [15] 16600 nM | Potency [10] 9350 nM | Potency [19] 4690 nM | Potency [16] 16600 nM | Potency [12] 7430 nM

N#Cc1c(NC(=O)c2cccc3ccccc23)sc2c1CCCC2
active: Potency [1] 743 nM | Potency [2] 469 nM | Potency [14] 296 nM | Potency [3] 296 nM | Potency [18] 187 nM | Potency [4] 187 nM | Potency [5] 469 nM | Potency [6] 526 nM | Potency [8] 148 nM | Potency [9] 83.3 nM | Potency [15] 296 nM | Potency [10] 418 nM | Potency [19] 526 nM | Potency [11] 296 nM | Potency [16] 2640 nM | Potency [12] 148 nM

CC(=O)N1CCN(c2ccc(OCc3nn(C)c(C)c3-c3cccc4c(CCCOc5cccc6ccccc56)c(C(=O)O)n(Cc5cccnc5)c34)cc2)CC1
active: Potency [1] 1050 nM | Potency [2] 16600 nM | Potency [14] 1180 nM | Potency [18] 1 nM | Potency [4] 118 nM | Potency [5] 469 nM | Potency [6] 20900 nM | Potency [7] 526 nM | Potency [8] 105 nM | Potency [9] 235 nM | Potency [15] 332 nM | Potency [19] 1660 nM | Potency [11] 1180 nM | Potency [16] 23500 nM | Potency [17] 23500 nM | Potency [12] 105 nM | Potency [13] 23.5 nM

CNC(=O)c1ccc(Nc2cc(Nc3ccccc3S(=O)(=O)C(C)C)c3cc[nH]c3n2)nc1
active: Potency [1] 6620 nM | Potency [2] 9350 nM | Potency [14] 2350 nM | Potency [18] 833 nM | Potency [5] 1660 nM | Potency [6] 18700 nM | Potency [7] 1480 nM | Potency [8] 662 nM | Potency [15] 526 nM | Potency [10] 418 nM | Potency [19] 1180 nM | Potency [11] 1180 nM | Potency [16] 18700 nM | Potency [17] 7430 nM | Potency [12] 2640 nM

Cc1coc2c1C(=O)C(=O)c1c-2ccc2c(C)cccc12
active: Potency [1] 20900 nM | Potency [2] 8330 nM | Potency [3] 166 nM | Potency [18] 5900 nM | Potency [4] 14800 nM | Potency [5] 2960 nM | Potency [6] 14800 nM | Potency [7] 20900 nM | Potency [15] 11800 nM | Potency [11] 3720 nM

O=C(NCc1ccccc1)[C@H](Cc1ccccc1)NC(=O)[C@@H]1O[C@@H]1C(=O)NCCc1ccc(O)cc1
inactive: Potency [2] | Potency [18] | viability [6] 128% | Potency [15] | Potency [17] | Potency [13]
active: Potency [1] 10500 nM | Potency [14] 16600 nM | Potency [9] 14800 nM | Potency [19] 23500 nM

COc1cc(N2CCC(C(N)=O)CC2)ccc1Nc1nc(N)c(Cl)c(Nc2ccccc2S(=O)(=O)C(C)C)n1
active: Potency [1] 1180 nM | Potency [2] 743 nM | Potency [14] 14.8 nM | Potency [3] 2960 nM | Potency [18] 209 nM | Potency [5] 5900 nM | Potency [8] 93.5 nM | Potency [9] 93.5 nM | Potency [15] 418 nM | Potency [10] 132 nM | Potency [19] 418 nM | Potency [11] 833 nM | Potency [13] 833 nM

CCOc1cc2ncc(C#N)c(Nc3ccc(OCc4ccccn4)c(Cl)c3)c2cc1NC(=O)C=CCN(C)C
active: Potency [1] 11800 nM | Potency [2] 13200 nM | Potency [14] 469 nM | Potency [3] 10500 nM | Potency [18] 52.6 nM | Potency [4] 833 nM | Potency [7] 13200 nM | Potency [8] 18.7 nM | Potency [9] 132 nM | Potency [15] 1180 nM | Potency [10] 209 nM | Potency [19] 5260 nM | Potency [11] 332 nM | Potency [12] 14800 nM

CCCCC(=O)O[C@]1(C(=O)CO)[C@@H](C)C[C@H]2[C@@H]3CCC4=CC(=O)C=C[C@]4(C)[C@@]3(F)[C@@H](O)C[C@@]21C
inactive: Potency [1] | Potency [2] | viability [6] 122% | Potency [7] | Potency [8] | Potency [9] | Potency [19] | Potency [17] | Potency [13]
active: Potency [3] 37.2 nM | Potency [4] 9.3 nM | Potency [5] 37.2 nM | Potency [15] 14800 nM | Potency [16] 11.8 nM
